# From PubChem BioAssay (NCATS)
# Records with an inconclusive call do not appear. Calls of active or inactive are those of the source. Calls follow the shape of the dose curve; as a rule, active = well fitted curve in the direction sought with a large enough effect; inconclusive = small, poorly fitted or top-dose-only effect, or another doubt; inactive = no such curve, though single readings can be large; an effect the other way counts as inactive or inconclusive.
# Tests used:
# [1] = target: N-terminal Xaa-Pro-Lys N-methyltransferase 1 (Homo sapiens) (UniProt Q9BV86); test: qHTS Assay for Inhibitors of N-terminal methyltransferase 1 (NTMT1): LOPAC validation of the NTMT1 SAHH-coupled ThioGlo3 Assay (AID 1347143);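 also: SAH from peptide methylation measured as thiol fluorescence via SAHH coupling and ThioGlo3; nearly all actives have a fitted effect of over 70% in size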; also: potency is read from the fitted curve at half-maximal effect
# Sequence of N-terminal Xaa-Pro-Lys N-methyltransferase 1 (Homo sapiens) (Q9BV86 whole entry, looked up): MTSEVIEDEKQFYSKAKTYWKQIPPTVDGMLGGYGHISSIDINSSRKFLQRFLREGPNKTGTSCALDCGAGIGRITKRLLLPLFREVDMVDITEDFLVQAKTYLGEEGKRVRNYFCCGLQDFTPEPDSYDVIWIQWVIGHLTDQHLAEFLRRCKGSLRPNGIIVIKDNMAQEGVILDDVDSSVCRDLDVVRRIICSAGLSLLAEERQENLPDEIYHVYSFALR
# How it was run: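 Recombinant human NTMT1 (125nM) was pre-incubated 1 min at room temperature with compounds over a concentration range, then a mix of 100uM SAM, 10uM SAHH and 15uM ThioGlo3 (concentrations in added reagent) was added. ThioGlo3 fluorescence (ex 340/em 450nm) after 30 min was normalized to the initial reading.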
# [2] = qHTS of pediatric cancer cell lines to identify multiple opportunities for drug repurposing: Confirmatory screen for BT-37 cells (AID 1347117); conditions: BT-37 pediatric cancer cells, viability; also: potency is read from the fitted curve at half-maximal effect; nearly all actives have a fitted effect of over 55% in size
# How it was run: (§1)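 Viability after 48 h compound treatment at 37C, 500-1,000 cells/well, read as ATP luminescence with CellTiter-Glo. Primary screens used 11-point (MIPE, 0.78 nM-46 µM) or 8-point (NPC, 0.59 nM-46 µM) final concentrations; follow-up screens used 11-point dilutions.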
# [3] = qHTS of pediatric cancer cell lines to identify multiple opportunities for drug repurposing: Confirmatory screen for TC32 cells (AID 1347118); conditions: TC32 Ewing sarcoma cells viability qHTS;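 also: potency is read from the fitted curve at half-maximal effect; cells exposed to compound for 48 h before the read; nearly all actives have a fitted effect of over 65% in size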
# How it was run: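 Measured quantity: luminescence from CellTiter-Glo, reflecting metabolically active TC32 cells following 48 h of compound. Curves came straight from multi-point titrations, with 8 or 11 points in primary and 11 in confirmatory screening.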
# [4] = qHTS of pediatric cancer cell lines to identify multiple opportunities for drug repurposing: Confirmatory screen for MG 63 (6-TG R) cells (AID 1347119); also: nearly all actives have a fitted effect of over 55% in size; also: potency is read from the fitted curve at half-maximal effect
# How it was run: as §1
# [5] = qHTS of pediatric cancer cell lines to identify multiple opportunities for drug repurposing: Confirmatory screen for control Hh wild type fibroblast cells (AID 1347121); also: nearly all actives have a fitted effect of over 70% in size; also: potency is read from the fitted curve at half-maximal effect
# How it was run: as §1
# [6] = qHTS of pediatric cancer cell lines to identify multiple opportunities for drug repurposing: Confirmatory screen for U-2 OS cells (AID 1347122); also: nearly all actives have a fitted effect of over 65% in size; also: potency is read from the fitted curve at half-maximal effect
# How it was run: as §1
# [7] = qHTS of pediatric cancer cell lines to identify multiple opportunities for drug repurposing: Confirmatory screen for Rh41 cells (AID 1347123);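 also: 48 h compound exposure; nearly all actives have a fitted effect of over 60% in size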; also: potency is read from the fitted curve at half-maximal effect
# How it was run: as §1
# [8] = qHTS of pediatric cancer cell lines to identify multiple opportunities for drug repurposing: Confirmatory screen for RD cells (AID 1347124);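 also: cells exposed to compound for 48 h before viability readout; nearly all actives have a fitted effect of over 65% in size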; also: potency is read from the fitted curve at half-maximal effect
# How it was run: as §1
# [9] = qHTS of pediatric cancer cell lines to identify multiple opportunities for drug repurposing: Confirmatory screen for Saos-2 cells (AID 1347127); conditions: Saos-2 osteosarcoma cell viability; also: potency is read from the fitted curve at half-maximal effect; nearly all actives have a fitted effect of over 60% in size
# How it was run: as §1
# [10] = qHTS of pediatric cancer cell lines to identify multiple opportunities for drug repurposing: Confirmatory screen for OHS-50 cells (AID 1347128);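 also: compound exposure lasted 48 h at 37 degrees C; nearly all actives have a fitted effect of over 55% in size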; also: potency is read from the fitted curve at half-maximal effect
# How it was run: as §1
# [11] = qHTS of pediatric cancer cell lines to identify multiple opportunities for drug repurposing: Confirmatory screen for SK-N-SH cells (AID 1347129);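 also: cells exposed to compound for 48 h before viability read; nearly all actives have a fitted effect of over 60% in size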; also: potency is read from the fitted curve at half-maximal effect
# How it was run: as §1
# [12] = test system: Zika virus NS2B-NS3 protease; test: Primary screen GU AMC qHTS for Zika virus inhibitors (AID 1347154); also: nearly all actives have a fitted effect of over 70% in size; also: potency is read from the fitted curve at half-maximal effect
# How it was run: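 Unlinked Zika NS2B hydrophilic domain–NS3 protease complex at 25 nM in 10 mM Tris-HCl pH 8.0, 0.01% Tween 20, with an AMC peptide substrate. Fluorescence change (340/450 nm) over 15 min at room temperature, normalized to controls, fitted to 4-parameter Hill.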
# [13] = target: Furin (Homo sapiens) (UniProt P09958); test: Furin counterscreen qHTS for Zika virus inhibitors (AID 1347149); also: nearly all actives have a fitted effect of over 70% in size; also: potency is read from the fitted curve at half-maximal effect
# Sequence of Furin (Homo sapiens) (P09958 whole entry, looked up): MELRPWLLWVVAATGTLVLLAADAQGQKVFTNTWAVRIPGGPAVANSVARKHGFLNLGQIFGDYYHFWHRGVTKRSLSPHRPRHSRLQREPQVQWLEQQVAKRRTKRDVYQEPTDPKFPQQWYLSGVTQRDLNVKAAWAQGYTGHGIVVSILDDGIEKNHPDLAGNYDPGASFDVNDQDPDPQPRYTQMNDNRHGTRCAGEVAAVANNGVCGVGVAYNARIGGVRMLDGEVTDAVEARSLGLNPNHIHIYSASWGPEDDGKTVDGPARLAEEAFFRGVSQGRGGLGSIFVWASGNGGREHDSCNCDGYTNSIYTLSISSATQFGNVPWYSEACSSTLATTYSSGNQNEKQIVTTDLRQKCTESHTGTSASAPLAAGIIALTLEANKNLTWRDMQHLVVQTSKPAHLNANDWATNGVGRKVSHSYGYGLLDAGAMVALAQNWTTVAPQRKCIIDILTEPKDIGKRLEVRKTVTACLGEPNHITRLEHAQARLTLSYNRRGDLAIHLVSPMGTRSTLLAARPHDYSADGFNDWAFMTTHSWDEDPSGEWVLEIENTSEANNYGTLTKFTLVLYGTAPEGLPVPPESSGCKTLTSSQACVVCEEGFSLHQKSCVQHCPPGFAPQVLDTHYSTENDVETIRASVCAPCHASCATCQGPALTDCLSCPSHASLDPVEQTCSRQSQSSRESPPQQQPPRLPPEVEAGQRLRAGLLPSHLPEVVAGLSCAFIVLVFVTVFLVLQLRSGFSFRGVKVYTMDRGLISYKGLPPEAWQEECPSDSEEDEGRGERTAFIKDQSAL
# How it was run: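 Fluorogenic cleavage of BOC-RVRR-AMC (2 microM final, Km ~15 µM) was monitored (ex 340, em 450 nm) at 37C after 15 min RT preincubation of 5 nM furin with compounds in HEPES pH 7.0 buffer with CaCl2 and Triton X-100. Percent inhibition was fitted to a 4-parameter Hill curve.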
# [14] = test system: Zika virus NS2B-NS3 protease (unlinked); test: Optimization of GU AMC qHTS for Zika virus inhibitors: Unlinked NS2B-NS3 protease assay (AID 1347151); also: nearly all actives have a fitted effect of over 80% in size; also: potency is read from the fitted curve at half-maximal effect
# How it was run: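 Fluorescence read-out (340 nm ex / 450 nm em) of AMC peptide cleavage, taken immediately and after 15 min at room temperature (~20% conversion). Enzyme was the unlinked NS2B–NS3 complex at 25 nM in Tris pH 8.0 buffer.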
# [15] = test system: Zika virus NS2B-NS3 protease (linked construct); test: Confirmatory screen NINDS AMC qHTS for Zika virus inhibitors (AID 1347152)
# How it was run: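 Linked NS2B-NS3 1 nM, Tris pH 8.0/0.01% Tween 20; cpd 15 min RT dark; + Nle-KRR-AMC 10 µM (Km 18.3 µM); read 0 and 15 min, 340/450 nm; %inh vs controls, 4-param Hill.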
# [16] = test system: Zika virus NS2B-NS3 protease (unlinked complex); test: Confirmatory screen GU AMC qHTS for Zika virus inhibitors (AID 1347153); also: nearly all actives have a fitted effect of over 70% in size
# How it was run: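 Unlinked enzyme 25 nM, Tris pH 8.0/0.01% Tween 20; cpd 15 min RT, dark; + AMC substrate 10 µM (Km 18.3 µM); 340/450 nm read at t0 and 15 min; % inhibition → 4-param fit.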
# [17] = qHTS of pediatric cancer cell lines to identify multiple opportunities for drug repurposing: Confirmatory screen for NB-EBc1 cells (AID 1347115);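 also: cells exposed to compound for 48 h before the viability read; nearly all actives have a fitted effect of over 45% in size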; also: potency is read from the fitted curve at half-maximal effect
# How it was run: as §1
# [18] = qHTS of pediatric cancer cell lines to identify multiple opportunities for drug repurposing: Confirmatory screen for SJ-GBM2 cells (AID 1347116); also: nearly all actives have a fitted effect of over 60% in size; also: potency is read from the fitted curve at half-maximal effect
# How it was run: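 Viability measured as metabolically active cells via CellTiter-Glo luminescence following 48 hours of compound exposure, 11-point dilutions in confirmatory testing. 500-1,000 cells/well plated 5 hours before dosing; controls were DMSO and 2.3 µM bortezomib.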
# [19] = qHTS of pediatric cancer cell lines to identify multiple opportunities for drug repurposing: Confirmatory screen for Rh18 cells (AID 1347125); also: nearly all actives have a fitted effect of over 55% in size; also: potency is read from the fitted curve at half-maximal effect
# How it was run: as §1
# [20] = qHTS of pediatric cancer cell lines to identify multiple opportunities for drug repurposing: Confirmatory screen for Rh30 cells (AID 1347126); also: nearly all actives have a fitted effect of over 55% in size; also: potency is read from the fitted curve at half-maximal effect
# How it was run: as §1
smiles,measurement,setting,value
CC(C)(C)NCC(O)COc1nsnc1N1CCOCC1 (stereo not given),Potency,[1],inactive
CCCSc1ccc2nc(NC(=O)OC)[nH]c2c1,Potency,[2],3.98 µM (active)
same,Potency,[3],0.355 µM (active)
same,Potency,[4],1.26 µM (active)
same,Potency,[5],inactive
same,Potency,[6],1 µM (active)
same,Potency,[7],1.12 µM (active)
same,Potency,[8],2.51 µM (active)
same,Potency,[9],1.58 µM (active)
same,Potency,[10],2.51 µM (active)
same,Potency,[11],6.31 µM (active)
same,Potency,[12],inactive
COc1ccc(/C=C/c2nc(NCCCN(C)C)c3ccccc3n2)cc1,Potency,[1],50.1 µM (active)
same,Potency,[13],24.1 µM (active)
same,Potency,[14],26.7 µM (active)
same,Potency,[15],inactive
same,outcome,[16],inactive
Nc1ncnc2c1ncn2[C@@H]1O[C@H](CO)C(O)[C@H]1O (stereo not given in full),Potency,[1],2.24 µM (active)
COC(=O)c1nc(Cl)c(Cl)nc1N,Potency,[17],16.5 µM (active)
same,Potency,[18],2.08 µM (active)
same,Potency,[2],1.47 µM (active)
same,Potency,[3],2.33 µM (active)
same,Potency,[4],2.93 µM (active)
same,Potency,[6],2.61 µM (active)
same,Potency,[7],1.31 µM (active)
same,Potency,[8],2.61 µM (active)
same,Potency,[19],20.8 µM (active)
same,Potency,[20],16.5 µM (active)
same,Potency,[9],2.61 µM (active)
same,Potency,[10],18.5 µM (active)
same,Potency,[11],4.69 µM (active)
same,Potency,[12],10 µM (active)
CNC(=O)[C@H]1O[C@@H](n2cnc3c(NCc4ccc(N)cc4)ncnc32)[C@H](O)C1O (stereo not given in full),Potency,[1],inactive
Oc1cc2c(cc1O)CN(C(=S)NCCc1ccc(Cl)cc1)CCC2,Potency,[1],20 µM (active)
same,Potency,[13],inactive
same,Potency,[14],23.8 µM (active)
same,Potency,[15],inactive
same,outcome,[16],inactive
same,Potency,[12],inactive
COc1cccc2c1C(=O)c1c(O)c3c(c(O)c1C2=O)C[C@@](O)(C(=O)CO)C[C@@H]3O[C@H]1C[C@H](N)[C@H](O[C@@H]2CCCCO2)[C@H](C)O1,Potency,[17],3.29 µM (active)
same,Potency,[18],14.7 µM (active)
same,Potency,[2],1.17 µM (active)
same,Potency,[3],0.465 µM (active)
same,Potency,[7],2.93 µM (active)
same,Potency,[20],5.85 µM (active)
same,Potency,[11],2.35 µM (active)
C[C@H](Cc1ccccc1)Nc1ncnc2c1ncn2[C@@H]1O[C@H](CO)C(O)[C@H]1O (stereo not given in full),Potency,[1],inactive
OCC1O[C@H]([S-])C(O)[C@@H](O)[C@@H]1O.[Au+] (stereo not given in full),Potency,[1],inactive
CC[C@@H](C)[C@H]1O[C@]2(CC[C@@H]1C)C[C@@H]1C[C@@H](C/C=C(\C)[C@@H](O[C@H]3C[C@H](OC)[C@@H](O[C@H]4C[C@H](OC)[C@@H](O)[C@H](C)O4)[C@H](C)O3)[C@@H](C)/C=C/C=C3\CO[C@@H]4[C@H](O)C(C)=C[C@@H](C(=O)O1)[C@]34O)O2,Potency,[1],inactive
Nc1ccc([N+](=O)[O-])cc1O,Potency,[17],inactive
same,Potency,[18],inactive
same,Potency,[3],7.59 µM (active)
same,Potency,[4],inactive
same,Potency,[5],inactive
same,Potency,[6],inactive
same,Potency,[7],inactive
same,Potency,[19],inactive
same,Potency,[20],inactive
same,Potency,[10],inactive
same,Potency,[11],inactive
same,Potency,[12],inactive
CN1C2CC(OC(=O)[C@H](CO)c3ccccc3)CC1C1OC12 (stereo not given in full),Potency,[1],inactive
same,Potency,[14],inactive
Nc1nc(SCc2ccc([N+](=O)[O-])cc2)c2ncn([C@@H]3O[C@H](CO)C(O)[C@H]3O)c2n1 (stereo not given in full),Potency,[1],inactive
OC[C@H]1O[C@@H](n2cnc3c(NC4CCCC4)ncnc32)[C@H](O)C1O (stereo not given in full),Potency,[1],inactive
CNC(=O)[C@H]1O[C@@H](n2cnc3c(NCc4cccc(I)c4)ncnc32)[C@H](O)C1O (stereo not given in full),Potency,[1],inactive
COc1ccc(NC(=O)/C=C/c2ccc(Cl)cc2)cc1,Potency,[1],inactive
CN(C)c1ccc(C(=C2C=CC(=[N+](C)C)C=C2)c2ccccc2)cc1,Potency,[17],0.827 µM (active)
same,Potency,[18],1.31 µM (active)
same,Potency,[2],0.657 µM (active)
same,Potency,[3],0.261 µM (active)
same,Potency,[4],0.208 µM (active)
same,Potency,[5],0.737 µM (active)
same,Potency,[7],0.414 µM (active)
same,Potency,[8],1.31 µM (active)
same,Potency,[19],1.04 µM (active)
same,Potency,[20],0.104 µM (active)
same,Potency,[9],0.522 µM (active)
same,Potency,[10],2.61 µM (active)
same,Potency,[11],1.32 µM (active)
same,Potency,[12],inactive
C=C/C(C)=C/[C@@]1(C)SC(=O)C(C)=C1O,Potency,[1],inactive
Cc1cc2c(cc1Cl)N(C(=O)Nc1ccc(Oc3cccnc3C)nc1)CC2,Potency,[1],8.91 µM (active)
CO/N=C(\C(=O)N[C@@H]1C(=O)N2C(C(=O)O)=C(COC(C)=O)CS[C@H]12)c1csc(N)n1 (stereo in doubt),Potency,[1],inactive
C[N+](C)(C)CCOP(=O)(O)OP(=O)([O-])OC[C@H]1O[C@@H](n2ccc(N)nc2=O)[C@H](O)C1O (stereo not given in full),Potency,[1],inactive
N=C1N=C(N)c2cc3ccccc3cc21,Potency,[2],38 µM (active)
same,Potency,[3],17 µM (active)
same,Potency,[4],19.1 µM (active)
same,Potency,[7],30.2 µM (active)
same,Potency,[8],inactive
same,Potency,[20],47.9 µM (active)
same,Potency,[10],42.7 µM (active)
same,Potency,[11],38.2 µM (active)
same,Potency,[12],23.3 µM (active)
O=c1cc(-c2ccccc2)oc2c(O)c(O)ccc12,Potency,[1],56.2 µM (active)
